# Reference: PubChem BioAssay (NCI)
# The panel holds about 83,000 compounds, 20% with a hit somewhere; the sample as a whole holds those more often.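 Each cell line was grown in a 96-well plate and treated with one concentration of compound for 48 hours. Values below 10 were considered active.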 A number with no mark means an inactive call. Active and inactive are the calls of the source.
# System: CAKI-1 renal
# Assay: NCI-60 one-dose screen, 48 h (100 = growth as untreated, 0 = no growth, -100 = all killed)
# Conditions: 10 µM unless noted
# Method: Growth inhibition of the CAKI-1 human tumor cell line is measured as a screen for anti-cancer activity. Cells are grown in 96 well plates and exposed to the test compound for 48 hours. Compounds are tested at a single concentration, which is 10^-5 M for most compounds. The reported endpoint is percent growth (GI% or GIPRCNT), where numbers from 0 - 100% represent growth inhibition, and numbers from -100% - 0 represent cell death. For example, a value of 40 represents 60% growth inhibition. A value of 0 means no net growth occurred over the course of the experiment. A value of -40 indicates 40% of cells at the beginning of the experiment died by the end of the experiment. A value of -100 means all cells are dead at the end of the experiment.
# NCI-60 Human Tumor Cell Lines Screen was performed using the standard one-dose NCI protocol, which is described in more detail at https://dtp.cancer.gov/discovery_development/nci-60/default.htm.
# Compounds with GIPRCNT values below 10 were considered active. Activity score was based on GIPRCNT using the following formula: […]
# Score is 0 for GIPRCNT values of 100 or above, 50 for GIPRCNT values of 0, and 100 for GIPRCNT values of -100.
row,Compound,growth
1,CN1CCN(c2ccc(-c3ccc4ncc(C#N)c(Nc5ccc(F)c(Cl)c5)c4c3)cn2)CC1,27.2%
2,CC(C)(C)NC(=O)C(OC(=O)c1cccc(Cl)c1)c1ccc(Cl)cc1 (stereo not given),99.3%
3,CCc1ccccc1-n1c(N)c(C#N)c(-c2ccc(Cl)cc2)c(C#N)c1=O,103%
4,COc1ccc(N2C(=O)C(Oc3ccccc3)C2c2ccc(C)cc2)cc1 (stereo not given),93%
5,O=C(Nc1nc2ccc(F)cc2s1)c1cccnc1Nc1ccc(Cl)cc1Cl,-0.286% (active)
6,C=CCNc1ccc2c3c(cccc13)C(=O)N(N1C(=O)c3cccc4cccc(c34)C1=O)C2=O,94.1%
7,CCOC(=O)c1cn2ncnc(Oc3ccc(NC(=O)NCCN4CCOCC4)c(Cl)c3)c2c1C,87.7%
8,C[C@]12CC[C@@H]3c4cc(OC(F)F)c(OS(N)(=O)=O)cc4CC[C@H]3[C@@H]1CC[C@@H]2O,41.4%
9,O=C(N/N=C/[C@H](O)[C@@H](O)[C@@H](O)[C@H](O)CO)c1ccc(NC(=O)c2cccnc2)cc1,101%
10,COc1cc(C(=O)c2cnc(-c3cccc4[nH]ccc34)[nH]2)cc(OC)c1OC,16.7%
11,Cc1cccc2c(=O)c3c(sc12)c(NCc1ccccc1)nc1ccccc13,76.4%
12,NCCCNc1nc2ccccc2c2c(=O)c3cc(OC(F)(F)F)ccc3sc12,-72.7% (active)
13,Oc1c(I)cc(I)cc1CNCCCN(Cc1ccccn1)Cc1ccccn1,-96.1% (active)
14,COc1ccc2c(c1)nc(NNC(=O)c1cnccn1)c1cccn12,21.3%
15,CCOC(=O)c1c2c(n(-c3ccc(C#N)cc3)c1-c1ccccc1)C=CCC2,76.4%
16,C#Cc1cccc(NC(=O)Nc2ccccc2NC(=O)CCl)c1,-85.2% [8.25 µM] (active)
17,Cc1nc2ccccc2c(/C=C/c2ccc(Cl)cc2)c1C(=O)/C=C/c1ccc(C(F)(F)F)cc1,-95.4% (active)
18,COc1ccc(/C=C(\C#N)n2nnc3c(F)cccc32)cc1,24.8%
19,O=C(COc1ccc(/C=C2\Cc3ccc(Cl)cc3C2=O)cc1)Nc1nc2ccccc2s1,92.3%
20,Cc1cc(Cl)ccc1NS(=O)(=O)c1ccc(-c2cnc(C3CC3)o2)cc1,43.4%

row,Compound,growth
1,CCN(CC)CCCNc1nc2ccccc2c2c(=O)c3cc(Cl)ccc3sc12,23%
2,CN1CCN(Cc2ccc(NC(=O)c3cncc(C#Cc4cnccc4C#N)c3)cc2C(F)(F)F)CC1,54.8%
3,N#Cc1c(Nc2cccc(Cl)c2)sc(C(=O)c2cc3cc(Cl)ccc3o2)c1N,151%
4,COc1cc2oc(-c3ccc(O)cc3)cc(=O)c2c(O)c1-c1c(OC)cc(O)c2c(=O)cc(-c3ccc(O)cc3)oc12,26.9%
5,C[N+]1=C(/C=C/c2ccc(O)c3ncccc23)C(C)(C)c2ccccc21,25.7%
6,Cc1cccc2c3c(sc12)C(c1ccc(F)cc1)C(C#N)=C(N)O3 (stereo not given),-0.939% (active)
7,CNCCCNc1nc2ccccc2c2c(=O)c3cc(F)ccc3sc12,-60.9% (active)
8,O=CN1N=C(c2ccc(Nc3ccnc4cc(Cl)ccc34)cc2)CC1c1ccccc1 (stereo not given),38.2%
9,O=C1c2cccc3cccc(c23)C(=O)N1Nc1nc(NC2CCCCC2)nc(N2CCOCC2)n1,76.5%
10,C=C(C)C1CCC2(C)OC2C1 (stereo not given),81.2%
11,CCN(CC)S(=O)(=O)c1ccc(NC(=O)CSc2nnc(C)n2-c2ccccc2)cc1,106%
12,CCN(CC)CCNC(=O)c1cn2ncnc(Oc3ccc(NC(=O)Nc4ccc(Cl)c(C(F)(F)F)c4)cc3)c2c1C,-58.9% (active)
13,Cc1ccc(/C=C2\Oc3ccc(O)c(O)c3C2=O)cc1,34.4%
14,CCOC(=O)c1c(C)nc2c(c1N)CC(=O)N2Cc1ccc(F)cc1,92.9%
15,COc1ccc(-c2conc2-c2ccccc2)cc1,33.5%
16,NS(=O)(=O)c1ccc(-n2nc(-c3ccc(Cl)cc3)c3ccccc3c2=O)cc1,95.9%
17,COc1ccc(OC)c(/C=C/C(=O)N/N=C/c2ccc(Cl)cc2)c1,41.8%
18,COC(=O)c1ccc2[nH]c(O)c(C(=Nc3ccc(N(C)C(=O)CN4CCN(C)CC4)cc3)c3ccccc3)c2c1,4.65% (active)
19,Cc1[nH]c(C(=O)Nc2ccc(C(=O)NCCN)cc2OC(C)C)c(Cl)c1Cl,14.2%
20,COc1cc(C(=O)/C=C/c2sc(Cl)nc2Cl)cc(OC)c1OC,37.1%
